Measured values as given in paper PMC7819943, “Rice protein-binding microarrays: a tool to detect cis-acting elements near promoter regions in rice”.
Whole data set: some 68,000 sequences, median “fluorescence intensity (a.u.)” near 9,100, cut for the highest 2% near 16,000. The sample holds the highest values, similar sequences and a random draw of the others, so the mix is not that of the screen.

Each sequence was assayed against OsWRKY34 (Oryza sativa, UniProt Q0JBA9 1-250) (assay: protein-binding microarray (RPBM); PBS, 2% BSA, 51.3 ng/ul salmon testes DNA, 50 uM zinc acetate, 200 nM TF, 25 C, 1 h; high values mean tight binding). Settings: protein: recombinant; tags: N-terminal polyhistidine and DsRed monomer fusion (pET32a); label: CyDye5-dUTP incorporated in the synthesized complementary strand; 3' TTTTT single-stranded linker to array surface; dsDNA, one strand shown.
In short: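 Polyhistidine-tagged DsRed fusions of transcription factors, joined at the N-terminus, were expressed in E. coli BL21-CodonPlus and isolated on Ni–NTA. They were incubated at 200 nM for 1 h at 25 °C on a custom Agilent array, double-stranded and BSA-blocked, in PBS with 2% BSA, salmon testes DNA and 50 µM zinc acetate. The binding signal is per-feature fluorescence intensity (arbitrary units) read on an Axon 4000B scanner after washing.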

Sequence of OsWRKY34 (Q0JBA9 entry or part of it): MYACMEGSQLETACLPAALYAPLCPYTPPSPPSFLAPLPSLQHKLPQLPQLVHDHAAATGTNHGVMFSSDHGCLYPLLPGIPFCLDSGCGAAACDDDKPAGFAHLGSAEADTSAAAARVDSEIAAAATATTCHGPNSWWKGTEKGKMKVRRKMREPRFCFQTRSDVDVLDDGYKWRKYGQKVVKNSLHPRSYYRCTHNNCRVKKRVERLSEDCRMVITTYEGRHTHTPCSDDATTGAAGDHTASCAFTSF

Row | Sequence | binding signal
1 | TTGACGGAGCATCTATACCCGGTTTTGTAGTTCATGAACACGGAGTCACCTAGTGCAG | 9100 fluorescence intensity (a.u.)
2 | TAATGGGATGGGTGAAAAGTTATTGTTTTTGGTAGGCCTTCGGAGTCACCTAGTGCAG | 9640 fluorescence intensity (a.u.)
3 | AGTTTTAAGGAGGGAGTTGATGGTGGGATTGGTCATGGGACGGAGTCACCTAGTGCAG | 8620 fluorescence intensity (a.u.)
4 | ATTCTGTAACCCGCTGCGGGCAACGGCCGGACGTGCAATCCGGAGTCACCTAGTGCAG | 9630 fluorescence intensity (a.u.)
5 | AATGTATGACGCAGTTGACTTTGTGACAAACGTTTGACCTCGGAGTCACCTAGTGCAG | 12300 fluorescence intensity (a.u.)
6 | ATCCTGGACTATGGCTTTCTCTCGTAGCACGATTTTTCTTCGGAGTCACCTAGTGCAG | 10600 fluorescence intensity (a.u.)
7 | TCCTTCCCTAAATGTTTGACGCCGTTGACTTTTTTAAACACGGAGTCACCTAGTGCAG | 16600 fluorescence intensity (a.u.)
8 | AGCTTAACACGCGCCACTTGCCCCTATTTAGCCGCGCCATCGGAGTCACCTAGTGCAG | 9920 fluorescence intensity (a.u.)
9 | GACCTACGTCACCACCTTGCATGTCCCACGCGGAGCTCCACGGAGTCACCTAGTGCAG | 9230 fluorescence intensity (a.u.)
10 | GCGGATGGAATGGCAAGGGAGGAAACTGGTGGGGTGGGAGCGGAGTCACCTAGTGCAG | 8960 fluorescence intensity (a.u.)
11 | GGGTGGGGAAGAAGAGGGGAAGCGGGGAGGAGGAGAGGGACGGAGTCACCTAGTGCAG | 9680 fluorescence intensity (a.u.)
12 | GTTTTCTTTCTTTTTTTTTTCCACCTGTCGCACTGTACATCGGAGTCACCTAGTGCAG | 11800 fluorescence intensity (a.u.)
13 | ATTTTCGTGTTATTTTTGGTTCTGGTTGATTGATCGATTTCGGAGTCACCTAGTGCAG | 12900 fluorescence intensity (a.u.)
14 | AAAAAATACTATCTATGTACCCCTCCGTTTCTTTTTATTTCGGAGTCACCTAGTGCAG | 8890 fluorescence intensity (a.u.)
15 | TGTTGACTTTTGGATACATGTTTGACAATTCGTCTTATTTCGGAGTCACCTAGTGCAG | 14700 fluorescence intensity (a.u.)
16 | ACCCCGTTCAACGCTCGCTTATATATATTCCCCTCTCGCACGGAGTCACCTAGTGCAG | 8640 fluorescence intensity (a.u.)
17 | TTATAACATCTCTAGCTTCCTTTTCTAACCGTTTAACTTTCGGAGTCACCTAGTGCAG | 8410 fluorescence intensity (a.u.)
18 | TTGGCGGTGGAGGCGGTGGTGGCTTTGGAGGAGACGGTGGCGGAGTCACCTAGTGCAG | 8650 fluorescence intensity (a.u.)
19 | TAATTTTACTCGATACTCTATGTACCCCTGAAATTTCGCTCGGAGTCACCTAGTGCAG | 9560 fluorescence intensity (a.u.)
20 | TTTATAGATGGGGAAGGGGTGGCAACTAGAGACGCGACGGCGGAGTCACCTAGTGCAG | 9070 fluorescence intensity (a.u.)
21 | GGGACCCGATTTGGGCGGTATATACCTTACTTCACGTGCACGGAGTCACCTAGTGCAG | 8920 fluorescence intensity (a.u.)

Row | Sequence | binding signal
22 | GGAGGGCGGGCTGTTATATTCTTCACACCTTGCATGTAAGCGGAGTCACCTAGTGCAG | 18700 fluorescence intensity (a.u.)
23 | CCGGAGAGGCGGTGGTGTTTGGATCGGGAGGGGAGAGATGCGGAGTCACCTAGTGCAG | 11500 fluorescence intensity (a.u.)
24 | AGGTGGAGGTGGGGAGGATGCGGGAGAGGGAGGTGATGATCGGAGTCACCTAGTGCAG | 14000 fluorescence intensity (a.u.)
25 | TTTTGACGACCCTAGCAATATTGCTATACACTCTTCATTCCGGAGTCACCTAGTGCAG | 10700 fluorescence intensity (a.u.)
26 | GCCATTCCACATCAGTCCGTGCCGCTCTCTGCCCATTCTCCGGAGTCACCTAGTGCAG | 18900 fluorescence intensity (a.u.)
27 | AGATGACGCCGTTGACTTTTTATCACATGTTTAACCATTCCGGAGTCACCTAGTGCAG | 42300 fluorescence intensity (a.u.)
28 | AGCCATCTATCACCATGGCTGAAGCCATGTTATATATATCCGGAGTCACCTAGTGCAG | 8560 fluorescence intensity (a.u.)
29 | GTTTCTTACCCATCTACTATGGCCTATTTAACCCTGCGCCCGGAGTCACCTAGTGCAG | 11000 fluorescence intensity (a.u.)
30 | ATGTTTTTCTTTTCTTTCTTCTTTTTTTTGTTTTTGACCTCGGAGTCACCTAGTGCAG | 11900 fluorescence intensity (a.u.)
31 | TTCCTTTTTTTACGTGGCAACAGTTAGGGGTGGGCATTCGCGGAGTCACCTAGTGCAG | 18400 fluorescence intensity (a.u.)
32 | GAGAACCTAATTGTGAGGCTCCTAGTTACACGACAAATCACGGAGTCACCTAGTGCAG | 56300 fluorescence intensity (a.u.)
33 | GGGTTTTCCACGTTAAATCTCGTGTCTTCTGTGTTTGATCCGGAGTCACCTAGTGCAG | 12000 fluorescence intensity (a.u.)
34 | AACCGAAATCACTTTGGCAGCATGTTTTCCTCTGTAACCACGGAGTCACCTAGTGCAG | 9350 fluorescence intensity (a.u.)
35 | GGCCGGCGACGCTGAACGGGGTGGGGTAGTCTGCTATTTACGGAGTCACCTAGTGCAG | 18000 fluorescence intensity (a.u.)
36 | CGGCTAGGGTTTGTTTTTCTTTTCTTTTTTTCCTTTTCTTCGGAGTCACCTAGTGCAG | 14300 fluorescence intensity (a.u.)
37 | CACACCTAGGCCGCCTTTTTCAACCGGGGAGCACACCTTTCGGAGTCACCTAGTGCAG | 10400 fluorescence intensity (a.u.)
38 | AAGCAGCAAAAGTCACACATACACTCTCTCTGCTACTACTCGGAGTCACCTAGTGCAG | 8160 fluorescence intensity (a.u.)
39 | GGTAGGGCTGCCGCCGGTGGGTAGGGGTGGTGGATTTTTTCGGAGTCACCTAGTGCAG | 14400 fluorescence intensity (a.u.)
40 | GAAATGTGGGAGGGGTTTTCTTACAAATGTTATATAGACACGGAGTCACCTAGTGCAG | 13900 fluorescence intensity (a.u.)
41 | TTTAAATGTATCATGTCATTGACTTTTTTATAATATTTGACGGAGTCACCTAGTGCAG | 8120 fluorescence intensity (a.u.)
42 | GACCCACCACCACCACCACGCCGCGAGCACGCGAGCGAACCGGAGTCACCTAGTGCAG | 8880 fluorescence intensity (a.u.)
